In the library only some 7.3% were active in any assay of this set; here they are far more common.
Tau fibril ThT – blocks human tau fibril formation measured by thioflavin T; 270,000 compounds, 2.1% hits; P10636; recombinant tau K18 P301L, heparin-induced fibrillization, ThT fluorescence; AID 1460; Potency, µM (titrated, usually from 57.4 µM), actives largely listed as inhibitors; further: nearly all actives have a fitted effect of over 55% in size
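In this qHTS, human K18 P301L tau is incubated with compound and heparin for 6 hr at 37 C, and Thioflavin T fluorescence then reports fibril load.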
RORgamma inh – inhibitors of mouse ROR gamma transcriptional activity. P51450. Drosophila S2 Gal4-RORgamma UAS-luciferase reporter, 20 h. Potency, µM (titrated, usually from 53.6 µM), actives largely listed as inhibitors. 310,000 compounds, 5.4% hits; further: nearly all actives have a fitted effect of over 60% in size
Target sequence (P51450 whole entry, looked up, the tested form may be a part): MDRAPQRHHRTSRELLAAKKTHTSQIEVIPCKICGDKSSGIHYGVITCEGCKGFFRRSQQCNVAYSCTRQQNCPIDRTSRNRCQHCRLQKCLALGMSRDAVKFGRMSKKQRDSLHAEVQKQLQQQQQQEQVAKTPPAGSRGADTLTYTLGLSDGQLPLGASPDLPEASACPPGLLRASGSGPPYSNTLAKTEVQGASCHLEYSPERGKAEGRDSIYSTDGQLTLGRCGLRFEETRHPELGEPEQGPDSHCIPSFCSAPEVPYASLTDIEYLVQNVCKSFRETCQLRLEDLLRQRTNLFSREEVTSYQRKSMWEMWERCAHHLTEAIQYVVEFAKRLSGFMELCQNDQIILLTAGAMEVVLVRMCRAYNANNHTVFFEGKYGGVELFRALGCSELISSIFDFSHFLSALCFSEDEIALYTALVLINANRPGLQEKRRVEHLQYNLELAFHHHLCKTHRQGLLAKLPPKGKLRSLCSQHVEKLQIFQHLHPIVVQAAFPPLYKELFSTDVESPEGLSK
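Luciferase reporter read in Schneider cells carrying Gal4-RORγ (mouse) and UAS-Photinus luciferase; cells given compound 1 h before 700 uM copper sulfate induction, then incubated 20 h at ambient temperature.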
Tau fluor counter – counter-screen for tau fibril formation inhibitors; tau K18 P301L Alexa594 fluorescence, heparin fibrillization; Potency, µM (top dose mostly 57.7 µM); 280,000 compounds, 0.93% hits; AID 1463; further: nearly all actives have a fitted effect of over 55% in size
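Human tau K18 P301L (15 uM unlabeled, 0.24 uM Alexa 594-labeled) in 100 mM sodium acetate pH 7 with 20 uM heparin, 6 hr at 37 C. ThT 30 uM added, 1 hr ambient; Alexa 594 FP and total fluorescence read at 555/632 nm.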
Tau fibril FP – tau fibrillization inhibition (FP). Potency, µM (series often up to 57.7 µM), usual class: inhibitors. K18 P301L tau heparin fibrillization, Alexa594 FP, 6 h. 280,000 compounds, 0.39% hits. AID 1468; further: nearly all actives have a fitted effect of over 55% in size
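Read-out: fluorescence polarization of Alexa 594-labeled tau (0.24 uM), 555 nm excitation, 632 nm emission. Mixtures held 15 uM unlabeled K18 P301L, compound and 20 uM heparin, pH 7 acetate buffer, incubated 6 hr at 37 C.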
VP16 counter – counter-screen for ROR gamma inhibitors: Gal4-VP16 reporter; AID 2546; Potency, µM (series often up to 53.6 µM), hits mostly inhibitors; 310,000 compounds, 3.5% hits; Drosophila S2 Gal4-VP16 UAS-luciferase, luminescence, 20 h;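 further: Gal4-VP16 expression switched on by copper sulfate through the metallothionein promoter; nearly all actives have a fitted effect of over 50% in size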
Each line names hits and unclear results; the compound was inactive in the other large screens; [ ] = dose if it differs, or a comment. The call rests on the fitted dose curve; in most records, active means well fitted curve in the direction sought with a large enough effect; inconclusive means small, poorly fitted or top-dose-only effect, or another doubt; inactive means no such curve, though single readings can be large; an effect the other way counts as inactive or inconclusive.

CCOc1ccc(S(=O)(=O)N(C)CC(=O)N2CCN(CC)CC2)cc1	none (no result: Tau fibril ThT, Tau fluor counter, Tau fibril FP)
CCOc1ccc(C2C(=O)N(C3CCCCCC3)CC(=O)N2CCc2ccccc2)cc1OC (centres undefined)	none (no result: RORgamma inh, VP16 counter)
COc1ccc2c(c1)O[C@H](c1ccc3c(c1)OCO3)[C@@H](OC(=O)NCCOc1ccccc1)C2=O	none
Cc1nn(C)c(C)c1NC(=O)Nc1ccc(Cl)c(Cl)c1	Tau fluor counter inconclusive, Tau fibril FP inconclusive
Nc1ccc(-c2nc3ccc(-c4nc5ccccc5o4)cc3[nH]2)cc1	Tau fibril ThT 8.9µM, Tau fluor counter 16µM[quencher]
O=C1N=C(O)CN1/N=C\c1ccc(-c2ccc([N+](=O)[O-])cc2)o1	Tau fibril ThT 14µM
CCC(=O)Nc1nc2ccccc2n1Cc1ccc(C)cc1	RORgamma inh 0.398µM, VP16 counter 0.891µM
Cc1ccc2nc(NCCN)c3ncc(C)n3c2c1	VP16 counter inconclusive (no result: Tau fibril ThT, Tau fluor counter, Tau fibril FP)
Cc1ccc(S(=O)(=O)N[C@@H](Cc2ccccc2)C(=O)CCl)cc1	Tau fibril ThT inconclusive, RORgamma inh inconclusive, Tau fibril FP inconclusive, VP16 counter 15.8µM
COc1ccccc1N(CC(=O)N1CCN(c2ccc(F)cc2)CC1)S(=O)(=O)c1ccc(C)cc1	none (no result: Tau fibril ThT, Tau fluor counter, Tau fibril FP)
CSCCC(NC(=O)c1ccco1)C(=O)Nc1ccncc1 (centres undefined)	none (no result: Tau fibril ThT, Tau fluor counter, Tau fibril FP)
CCOC(=O)N1CCN(C(=O)CS(=O)Cc2nc(-c3ccc(OC)c(OC)c3)oc2C)CC1 (centres undefined)	none (no result: Tau fibril ThT, Tau fluor counter, Tau fibril FP)
O=C(NCc1ccccc1Cl)c1nnc(Cc2cccc(F)c2)o1	Tau fluor counter inconclusive (no result: RORgamma inh, VP16 counter)
CC1=C([N+](=O)[O-])C(c2cccc(Br)c2)C2=C(N1)c1ccccc1C2=O (centres undefined)	Tau fibril ThT 15.8µM, Tau fluor counter 14.1µM[quencher], Tau fibril FP inconclusive, VP16 counter inconclusive
Cc1sc2nc(CN3CCC(C)CC3)nc(Cl)c2c1C	RORgamma inh 17.8µM
Cn1c(=O)c(-c2ccc(F)cc2)nc2cnc(Nc3ccccc3)nc21	none (no result: Tau fibril ThT, Tau fluor counter, Tau fibril FP)
N#CC(C#N)=Cc1ccc(-c2ccc(S(=O)(=O)N=C(N)N)cc2)o1	Tau fibril ThT 20µM, Tau fluor counter inconclusive
COc1ccc(Nc2ccc(Nc3ccc(OC)cc3)nn2)cc1	Tau fibril ThT inconclusive
Cc1cc(C)c(NC(=O)Cn2c(=O)n(Cc3ccc(C(=O)NCc4ccco4)cc3)c(=O)c3sccc32)c(C)c1	none (no result: RORgamma inh, VP16 counter)
COc1ccc(C(=O)NC(=S)Nc2ccc(N3CCOCC3)c(Cl)c2)cc1[N+](=O)[O-]	RORgamma inh inconclusive, VP16 counter inconclusive
FC(F)Oc1ccc(-c2csc(NNC3=NCCCCC3)n2)cc1	Tau fibril ThT 28.2µM, RORgamma inh inconclusive, Tau fibril FP inconclusive
Cc1ccc2nc(N/N=C/c3ccco3)cc(C)c2c1	Tau fibril ThT 18µM, RORgamma inh 6.3µM, Tau fluor counter inconclusive, VP16 counter inconclusive
CCCN1C2=C(C(=O)CC(C)(C)C2)C(c2ccc(F)cc2)C2=C1c1ccccc1C2=O (centres undefined)	Tau fibril ThT inconclusive, Tau fluor counter inconclusive
Cc1cccc(NC(=O)c2nc[nH]c2C(=O)Nc2ccccc2[N+](=O)[O-])c1	RORgamma inh 4.5µM, VP16 counter 5.6µM
O=C(COc1ccc(/C=N/NC(=O)c2cc3ccccc3o2)cc1Cl)Nc1ccccc1	Tau fibril ThT inconclusive, RORgamma inh 1.26µM, VP16 counter 0.891µM
Cc1ccc(C)c(N2CCN(C(=S)Nc3ccc4nc(N5CCN(C)CC5)cc(C)c4c3)CC2)c1	Tau fibril ThT inconclusive, RORgamma inh 11.2µM, Tau fluor counter inconclusive, VP16 counter inconclusive
CCOC(=O)c1ccc(Nc2cc(C)nc(-c3ccccc3O)n2)cc1	Tau fibril ThT inconclusive, Tau fluor counter inconclusive, Tau fibril FP 10µM
CCCC(C)NC(=O)c1cc(C(=O)OC)cc([N+](=O)[O-])c1 (centres undefined)	none
CCNCc1nc2cc(OC)c(OC)cc2c(=O)[nH]1	none
C[C@@H]1C2CC(C/C2=N\NC(=O)c2ccncc2)C1(C)C (some centres undefined)	RORgamma inh 7.9µM, VP16 counter 13µM (no result: Tau fibril ThT, Tau fluor counter, Tau fibril FP)
O=C1C(N2CCOCC2)=C(n2nnc3ccccc32)C(=O)c2ccccc21	Tau fibril ThT 12.6µM, RORgamma inh 5.01µM, Tau fluor counter inconclusive, Tau fibril FP inconclusive, VP16 counter 5.62µM
CC(C)c1c(C(=O)N/N=C/c2ccc(C(F)(F)F)cc2)nnn1-c1nonc1N	RORgamma inh inconclusive (no result: Tau fibril ThT, Tau fluor counter, Tau fibril FP)
CCCCNc1nc(C)nc2c1nc(-c1ccccc1)n2C(C)CCCN(CC)CC (centres undefined)	none
Cc1cc(-c2ccccc2)c2ccc(NC(=O)C(C)(C)C)nc2n1	RORgamma inh 11µM, VP16 counter inconclusive (no result: Tau fibril ThT, Tau fluor counter, Tau fibril FP)
